PI5P4Ka inh: blocks human PI5P4K alpha kinase activity. PI5P4Kalpha enzyme, ADP-Glo luminescence, 60 min; hits give low values. P48426. 330,000 tested, 1.2% active. max response, %; active = max response of -50% or lower; inconclusive = between -30% and -50%; inactive = -30% or higher; also: value at the top dose of about 77 µM; % is scaled to controls: 0 for no effect and ±100 for the full control effect
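ADP-Glo luminescence end-point after a 60 min room-temperature kinase reaction. PI5P4Kalpha and substrate in HEPES pH 7.4 buffer with EGTA, 0.1% CHAPS and 5% DMSO; ATP at 5 microM final.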
TCR activator: activators of T cell receptors; primary human leukocytes, anti-CD3, IL-2 HTRF, 48 h; AID 504894; 330,000 tested, under 10 active; Potency, µM (highest dose often 9.22 µM), for the others: top-dose activation of IL-2 secretion, most hits filed as activators; also: % of control where 0% means no effect
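Compounds are tested in HTS on primary human leukocytes co-incubated with a-CD3 beads for 48 hr. IL-2 output is measured by time-resolved FRET.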
VDR inh: vitamin D3 receptor (human) inhibition | P11473 | VDR-SRC2-3 peptide fluorescence polarization, 2 h | Potency, µM, inactives show max response, negative = inhibition, actives largely listed as inhibitors | 400,000 tested, 0.93% active | AID 504847; also: potency is read from the fitted curve at half-maximal effect; % is scaled to controls: 0 for no effect and ±100 for the full control effect
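Two reagent solutions held at 4 deg C in the dark were dispensed, compounds pinned at 23 nl, and the mixture incubated 2 h at room temperature. Read-out: fluorescence polarization of VDR–SRC2-3 peptide binding.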
WRN helicase inh: WRN helicase (human) inhibition. Potency, µM (series often up to 114 µM), without a hit: at the top dose activity change, negative = inhibition, usual class: inhibitors. Q14191. 360,000 tested, 0.46% active. WRN helicase unwinding, fluorescent forked duplex, kinetic; also: potency is read from the fitted curve at half-maximal effect; % is scaled to controls: 0 for no effect and ±100 for the full control effect; nearly all actives have a fitted effect of over 55% in size
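Enzyme (20 nM final) and test compound sit together 15 min at room temperature before substrate addition. Substrate is a single-forked duplex oligonucleotide (100 nM) labelled with fluorophore and quencher, with 2 mM ATP; helicase unwinding raises red fluorescence, read kinetically.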
FEN1 inhibitor: human FEN1 inhibition; Recombinant FEN1 flap cleavage, fluorescence, 15 min; P39748; AID 588795; 390,000 tested, 0.35% active; Potency, µM (highest dose often 114 µM), for the others: top-dose activity change, negative = inhibition, actives largely listed as inhibitors; also: potency is read from the fitted curve at half-maximal effect; % is scaled to controls: 0 for no effect and ±100 for the full control effect; nearly all actives have a fitted effect of over 65% in size
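Concentration–response screening of FEN1 (10 nM): 15 min compound preincubation at room temperature, reaction started with 50 nM substrate and read at 0 and 15 min. Corrected, normalized data were fitted by a four-parameter Hill equation.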
PLK1 PBD block: blocks phosphopeptide binding to human PLK1 polo-box domain; P53350; Plk1 PBD binding of FITC phosphopeptide, fluorescence polarization; Potency, µM, inactives show max response, negative = inhibition, actives largely listed as inhibitors; 360,000 tested, 2.8% active; also: potency is read from the fitted curve at half-maximal effect; series mostly up to about 57 µM; % is scaled to controls: 0 for no effect and ±100 for the full control effect; nearly all actives have a fitted effect of over 65% in size
ADP-Glo counter: interferes with ADP-Glo detection without enzyme present | shares compounds with PI5P4Ka inh | ADP-Glo detection counter-screen, luciferase luminescence, no enzyme | Potency, µM (series often up to 76.9 µM), inactives show at the highest dose activity change, negative = inhibition, actives largely listed as inhibitors | 1,100 tested, under 10 active | AID 743285
Numbers without * were called inactive; [ ] = remark or other dose. The list is not random: actives were taken first. Their share in the collection is about 3.7%. Unless noted, calls follow the shape of the dose curve; as a rule, active = well fitted curve in the direction sought with a large enough effect; inconclusive = small, poorly fitted or top-dose-only effect, or another doubt; inactive = no such curve, though single readings can be large; an effect the other way counts as inactive or inconclusive.

For COc1ccc(CN2CCC(=O)N([C@H](CO)CC(C)C)CC2)cc1OC the results were PI5P4Ka inh -59*, TCR activator 3%, VDR inh 6%, WRN helicase inh -7%, FEN1 inhibitor 44%, PLK1 PBD block -2% and ADP-Glo counter -7%.
For O=C(CCS(=O)(=O)c1ccc2c(c1)NC(=O)CO2)NCc1ccccc1 the results were PI5P4Ka inh 6, TCR activator -5%, VDR inh -6%, WRN helicase inh -8%, FEN1 inhibitor 0% and PLK1 PBD block -10%.
Screening Cc1cc(NC(=O)c2sc(Nc3cccc(C(F)(F)F)c3)nc2N)no1 returned PI5P4Ka inh -67*, TCR activator 2%, VDR inh -3%, WRN helicase inh -12%, FEN1 inhibitor -11%, PLK1 PBD block -1% and ADP-Glo counter 2%.
CCc1c(C)nc(SCC(=O)N2CCN(c3ccccc3)CC2)[nH]c1=O was read as PI5P4Ka inh -1, TCR activator -4%, VDR inh -3%, WRN helicase inh 0%, FEN1 inhibitor -2% and PLK1 PBD block -21%.
`Cc1ccccc1CN1C(=O)C(C)Sc2ccc(-c3ccco3)cc21` (stereo unspecified) gave PI5P4Ka inh -54*, WRN helicase inh -20%, PLK1 PBD block -21% and ADP-Glo counter -4%.
`O=C(Nc1cccc(S(=O)(=O)N2CCOCC2)c1)c1c2c(nc3ccccc13)CCC2` gave PI5P4Ka inh -64*, TCR activator -8%[46.1 µM], VDR inh 5%, WRN helicase inh -15%[57.1 µM], FEN1 inhibitor -5%, PLK1 PBD block -4% and ADP-Glo counter -2%.
`CC(NS(=O)(=O)c1ccccc1[N+](=O)[O-])c1ccccn1` (stereo unspecified) gave FEN1 inhibitor -2%.
For CC1(C)Cc2c(cnn2-c2ccc(F)cc2)C(NC(=O)c2ccco2)C1 (stereo unspecified) the results were PI5P4Ka inh -4, TCR activator 2%, VDR inh -19%, WRN helicase inh -25%, FEN1 inhibitor 9% and PLK1 PBD block 1%.
For CCc1ccccc1NC(=O)Cn1c(=O)n(-c2ccc(C)cc2)c(=O)c2cc(OC)c(OC)cc21 the results were VDR inh -5% and FEN1 inhibitor -3%.
Screening O=C(Nc1ccc(F)c(Cl)c1)C1CCN(c2ncnc3c2nc2n3CCCCC2)CC1 returned PI5P4Ka inh -8, TCR activator 3%, VDR inh 3%, WRN helicase inh -4%, FEN1 inhibitor -3% and PLK1 PBD block -13%.
Screening O=C(Cn1cncn1)NCc1ccccc1Br returned PI5P4Ka inh -62*, TCR activator 0%, VDR inh 3%, WRN helicase inh 22%, FEN1 inhibitor -6%, PLK1 PBD block -6% and ADP-Glo counter -2%.
`COc1cc(OC)c(/C=C/c2ccccn2)c(OC)c1` gave FEN1 inhibitor 14%.
`CC1CCC(NC(=O)COC(=O)CSc2ccc(C(N)=O)cc2[N+](=O)[O-])CC1` (stereo unspecified) gave PI5P4Ka inh 1, VDR inh -2%, WRN helicase inh -32%, FEN1 inhibitor 0% and PLK1 PBD block -28%.
`COc1ccccc1CNC(=O)c1ccc(CS(=O)(=O)c2c(Cl)cccc2Cl)o1` gave VDR inh -15% and FEN1 inhibitor -16%.
`O=c1cc(O)c2sc(Nc3cccc(C(F)(F)F)c3)nc2[nH]1` gave PI5P4Ka inh -84*, TCR activator 4%[46.1 µM], VDR inh -23%, WRN helicase inh inconclusive, FEN1 inhibitor -12%, PLK1 PBD block -20% and ADP-Glo counter -8%.
For CCc1ccc(NC(=O)C(=O)NNC(=O)c2ccc(OC)cc2)cc1 the results were PI5P4Ka inh 3, TCR activator 3%, VDR inh 10%, WRN helicase inh 7%, FEN1 inhibitor -7% and PLK1 PBD block -4%.
For CN(CC(=O)Nc1cccc(F)c1)C(=O)c1cccc(-n2cccc2)c1 the results were PI5P4Ka inh -82*, TCR activator -2%, VDR inh -2%, WRN helicase inh 32µM*, FEN1 inhibitor -14%, PLK1 PBD block inconclusive and ADP-Glo counter 4%.
`CC(=O)Nc1ccc(CNc2nc(NC(C)C)nc3cc(-c4ccccc4)sc23)cc1` gave WRN helicase inh 13%[57.1 µM], PLK1 PBD block 1% and ADP-Glo counter -2%.
For CCN1C(=O)N[C@@H](CCc2ccccc2)[C@H](C(C)=O)[C@H]1C the results were PI5P4Ka inh 11, TCR activator -1%, VDR inh 0%, WRN helicase inh 3%, FEN1 inhibitor 3% and PLK1 PBD block -3%.
COc1ccc(CCNC(=O)C2CCN(c3ncnc4c3nc3n4CCCCC3)CC2)c(OC)c1 was read as VDR inh 3% and FEN1 inhibitor 5%.
For Cc1cccc(S(=O)Cc2ccc(C(=O)NC3CCCCCC3)o2)c1 (stereo unspecified) the results were VDR inh 6% and FEN1 inhibitor 1%.
`O=C(O)Cc1nc(-c2cccnc2)sc1-c1ccc(Br)cc1` gave PI5P4Ka inh -61*, TCR activator 1%, VDR inh -2%, WRN helicase inh -28%, FEN1 inhibitor 1%, PLK1 PBD block inconclusive and ADP-Glo counter -7%.
CCOC(=O)c1noc2nc(C)n(CC(=O)Nc3cccc(OC)c3)c(=O)c12 was read as VDR inh 4% and FEN1 inhibitor -3%.
`O=C(Cc1ccc(NC(=O)N2CCCCc3ccccc32)cc1)NCc1ccccc1` gave VDR inh -8% and FEN1 inhibitor 11%.
For Cc1ccc(-c2csc(NC(=O)Cc3ccc(F)cc3)n2)o1 the results were PI5P4Ka inh -56*, TCR activator -3%, VDR inh inconclusive, WRN helicase inh -33%, FEN1 inhibitor -22%, PLK1 PBD block 24µM* and ADP-Glo counter 4%.
Screening CC(=O)NCCNc1nc(NC(C)C)nc2cc(-c3ccccc3)sc12 returned PI5P4Ka inh -18, WRN helicase inh -1% and PLK1 PBD block -5%.
`Cc1onc(-c2c(F)cccc2Cl)c1C(=O)OCC(=O)NCc1ccco1` gave PI5P4Ka inh -51*, TCR activator -2%, VDR inh -7%, WRN helicase inh 0%, FEN1 inhibitor -1%, PLK1 PBD block -16% and ADP-Glo counter -5%.
COc1ccccc1CNc1nc(NCc2ccccc2OC)c2sccc2n1 was read as WRN helicase inh -11%, PLK1 PBD block -1% and ADP-Glo counter -4%.
